Measured values: PubChem BioAssay AID2006 (Sanford-Burnham Center for Chemical Genomics, 2009)
The campaign covered roughly 290,000 compounds. About 1,000 (0.34%) were called active. No stated cut-off is given here; in the data, active means inhibition above about 50% (passing the limit was not always enough); inconclusive means no clear call, values can overlap the other calls. Shown is part of a subset that was picked to be rich in actives.

Target: SUMO-conjugating enzyme UBC9 (Homo sapiens) (UniProt P63279)
Test: inhibitors of in vitro SUMOylation cascade, primary screen, biochemical, HTRF, uHTS (AID 2006)
Details: HTRF SUMOylation assay, SAE1/SAE2 + UBC9, in vitro, at 35 µM, stronger effect = higher value

SUMO-conjugating enzyme UBC9 (Homo sapiens), sequence (P63279 whole entry, looked up): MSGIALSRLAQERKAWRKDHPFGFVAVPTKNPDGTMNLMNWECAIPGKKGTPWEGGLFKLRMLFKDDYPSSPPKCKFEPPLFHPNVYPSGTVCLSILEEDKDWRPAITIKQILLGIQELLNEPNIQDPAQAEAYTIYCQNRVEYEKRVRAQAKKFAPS

COC(=O)COc1ccc2c(c1C)O/C(=C\c1ccco1)C2=O
inhibition: 16.9% (inactive)

COc1cc(C2C(C(=O)Nc3ccc(F)cc3)=C(C)Nc3nc(CCCO)nn32)cc(OC)c1OC (stereo not given)
inhibition: 11.3% (inactive)

CCc1nnc(NC(=O)/C=C/c2ccc(C)o2)s1
inhibition: 7.9% (inactive)

CC(=O)N/C(=N/c1nc(C)cc(C)n1)Nc1ccc(F)cc1F
inhibition: 10.8% (inactive)

C/C(=C/c1ccccc1)C(=O)N1CCN(c2ccccc2)CC1
inhibition: 16.7% (inactive)

CCOC(=O)c1sc2nc(CSc3ccccc3)[nH]c(=O)c2c1C
inhibition: 25.9% (inactive)

Cc1cc(C)nc(N/N=C/c2c(CO)cnc(C)c2O)n1
inhibition: -3.1% (inactive)

CCC(CC)C(=O)Nc1ccc(S(=O)(=O)Nc2nccs2)cc1
inhibition: 14.7% (inactive)

C=CCc1ccccc1OCC(O)CN1CCN(CCO)CC1 (stereo not given)
inhibition: 0.7% (inactive)

Cc1ccc(-c2nn(-c3ccccc3)cc2/C=C2\SC(=S)N(CCCCCC(=O)O)C2=O)o1
inhibition: 55.1% (active) | inhibition (average of repeat tests): 59.6%

O=[N+]([O-])c1cc(S(=O)(=O)Nc2cccc(Cl)c2)ccc1N=Nc1c(O)[nH]c2ccccc12
inhibition: 67.7% (active)

O=C(Nc1ccc(S(=O)(=O)Nc2nccs2)cc1)c1cc(=O)[nH]c2ccccc12
inhibition: 30.5% (inactive)

CC(C)CN(CC(C)C)C(=O)CN1c2cccc3cccc(c23)S1(=O)=O
inhibition: 14.7% (inactive)

COc1ccc(NC(=O)CNC(=O)Cn2ccc3ccccc3c2=O)c(OC)c1
inhibition: 7.3% (inactive)

COc1cc(/C(=C/c2ccccc2)c2ccccc2)c2c(c1)oc1ccccc12
inhibition: 12.7% (inactive)

CC(=O)Nc1ccc(S(=O)(=O)Nc2cc(C)cn(Cc3ccc(C)cc3)c2=O)cc1
inhibition: 14.3% (inactive)

CC(C)(C)C(=O)Nc1ccc(-c2cn3cccnc3n2)cc1
inhibition: 37.2% (inactive)

Cc1c(Cc2ccccc2)c(=O)oc2cc(OCC(N)=O)ccc12
inhibition: 3.3% (inactive)

Cc1ccc(CNC(=O)Cc2cn(C)c3ccccc23)cc1
inhibition: -1.9% (inactive)

CC(=O)NCC(=O)N1CCC(n2nccc2NC(=O)CCCc2ccccc2)CC1
inhibition: -2.9% (inactive)

Cc1ccc2nc(-c3ccncc3)cc(C(=O)Nc3ccc(OC(F)F)cc3)c2c1
inhibition: 61.9% (active)

O=C(O)C1CCCCC1C(=O)N1CCN(S(=O)(=O)c2ccc(F)cc2)CC1 (stereo not given)
inhibition: 9.5% (inactive)

CCOC(=O)C1=C(c2ccc(OC)cc2)C(=O)c2ccccc2C1=O
inhibition: 5.9% (inactive)

CCCCCC(=O)Nc1ccc(-c2cn3cccnc3n2)cc1
inhibition: 50.5% (active) | inhibition (average of repeat tests): 60.8%

O=C(N/C(=C/c1ccc(Cl)cc1)C(=O)N1CCCCC1)c1ccco1
inhibition: 22% (inactive)

O=C(O)CCCn1cc(NC(=O)COc2cccc(Cl)c2)cn1
inhibition: 11.5% (inactive)

CN(C)[C@@H]1C(=O)C(C(N)=O)=C(O)[C@@]2(O)C(=O)C3=C(O)c4c(O)ccc(Cl)c4[C@@H](O)[C@H]3C[C@@H]12
inhibition: 62.8% (active)

O=[N+]([O-])c1c(NCCO)cc(Sc2nc3ccccc3s2)c2nonc12
inhibition: 90.1% (active)

O=C(NCCN1CCCC(O)C1)c1cc(COc2c(F)cccc2F)on1 (stereo not given)
inhibition: 1.7% (inactive)

Cc1ccc(-n2ncc(C(=O)NC3CC3)c2C2CCN(C(=O)OC(C)(C)C)CC2)c(C)c1
inhibition: -2.6% (inactive)

COc1ccc(S(=O)(=O)Nc2ccc(O)c(Sc3nc4ccccc4s3)c2)cc1
inhibition: -0.5% (inactive)

Cc1cccc(C)c1N1C(=O)CN(Cc2ccccc2)C1=S
inhibition: 3.1% (inactive)

O=C(COC(=O)c1cccs1)Nc1ccccc1Cl
inhibition: -14.2% (inactive)

COc1ccccc1NC(=O)CSc1nc2sc3c(c2c(=O)n1-c1ccccc1)CCN(C)C3
inhibition: -8.5% (inactive)

COc1ccc(NC(=O)CN(C)CC(=O)Nc2cccc(C(F)(F)F)c2)cc1
inhibition: 0.2% (inactive)

CC(NC(=O)Nc1cccc([N+](=O)[O-])c1)c1ccc2c(c1)OCO2 (stereo not given)
inhibition: 3% (inactive)

COCCOC(=O)C1=C(C)Nc2nc(C)nn2C1c1ccccc1 (stereo not given)
inhibition: -5% (inactive)

CCCCCCNS(=O)(=O)c1ccccc1Br
inhibition: 21.7% (inactive)

Cc1ccc(NC(=O)C2CCCN2S(=O)(=O)c2cccc3cccnc23)c(C)c1 (stereo not given)
inhibition: 4.8% (inactive)

O=S(=O)(c1ccc(Br)c2ccccc12)N1CCOCC1
inhibition: 2.6% (inactive)

O=C(Nc1ccccc1N1CCCC1)c1ccc2ccccc2c1
inhibition: 1.5% (inactive)

CC(=O)Nc1cc2ccc(OC(C)=O)cc2oc1=O
inhibition: 43.7% (inactive)

O=C(N/N=C/c1cccc(OCc2ccccc2)c1)c1ccc(Br)o1
inhibition: 4.8% (inactive)

COc1cccc(-n2c(=S)sc3c(=O)n(-c4ccccc4C)c(SCC(=O)O)nc32)c1
inhibition: 6.2% (inactive)

CCCCCC(=O)Nc1ccc(S(=O)(=O)Nc2ccc(Cl)nn2)cc1
inhibition: 2.3% (inactive)

CC(C)c1ccc2c(c1)c(SC(C)(C)C)c(CC(C)(C)C(=O)O)n2Cc1ccc(Cl)cc1
inhibition: 52.2% (active)

COc1ccc(C(=O)CC(=O)c2ccc(C)cc2)c(O)c1
inhibition: -0.3% (inactive)

CCn1cc(CN2CCN(CC(C)(C)C)C(CCO)C2)c2ccccc21 (stereo not given)
inhibition: 5.7% (inactive)

O=C(CNC(=O)c1ccc(F)cc1)c1ccccc1
inhibition: -1.3% (inactive)

COC(=O)c1ccc(CNC(=O)c2ccc3oc(C(C)C)nc3c2)cc1
inhibition: 9.1% (inactive)

CCc1ccc(-c2nc(SCC(=O)NC3CCCC3)n[nH]2)cc1
inhibition: -14.4% (inactive)

O=[N+]([O-])c1cc(Cl)cc(/C=N/NC(=S)Nc2cc(S(=O)(=O)N3CCOCC3)ccc2Cl)c1O
inhibition: 99.5% (active)

Cc1ccc(C)c(NC(=O)NNC(=O)c2ccc3ccccc3c2O)c1
inhibition: 4.2% (inactive)

CN1CCC(=O)N([C@H](CO)Cc2ccccc2)CC1
inhibition: 13% (inactive)

COc1cccc(S(=O)(=O)NCc2ccc(C(=O)NCc3ccccn3)cc2)c1
inhibition: 0.6% (inactive)

O=C(c1cccnc1)N1CCN(S(=O)(=O)c2cccs2)CC1
inhibition: -2% (inactive)

Oc1c(Cl)cc(Cl)c(Cl)c1Cc1c(O)c(Cl)cc(Cl)c1Cl
inhibition: 71.9% (active)

COc1ccc(OC)c(NC(=O)Cc2cccs2)c1
inhibition: 8% (inactive)
